# Bioassay records from PubChem BioAssay.
# ERK AVP inh: qHTS Assay for Inhibitors of the ERK Signaling Pathway using a Homogeneous Screening Assay. HEK293-V1b, vasopressin-stimulated pERK AlphaScreen. Potency, µM (titrated, usually from 57.5 µM), without a hit: at the top dose activity, negative = inhibition, usual class: inhibitors. hit rate 0.99% among 72,000. AID 995, 2007; also: nearly all actives have a fitted effect of over 55% in size
#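 Overnight-seeded V1b-HEK293 cells in 1% FBS got compound, then vasopressin (25 nM final, 5 min, 37C), then lysis buffer. AlphaScreen detection of phospho-ERK; activity normalized to basal and full-stimulation controls.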
# HADH2 inhib: qHTS Assay for Inhibitors of HADH2 (Hydroxyacyl-Coenzyme A Dehydrogenase, Type II); recombinant HADH2, NADH fluorescence, beta-hydroxybutyryl-CoA; Potency, µM (highest dose often 57.1 µM), inactives show top-dose activity change, negative = inhibition, hits mostly inhibitors; hit rate 3.4% among 73,000; AID 886, 2007; also: nearly all actives have a fitted effect of over 60% in size
#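 Buffer 100 mM Tris-HCl pH 9.0/0.01% Tween-20; HADH2 20 nM; NAD+ 1 mM; beta-hydroxybutyryl-CoA 90 uM (all final). 15 min cpd preincubation, RT.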
# Luciferase inh: qHTS Assay for Inhibitors of Firefly Luciferase. purified firefly luciferase, luminescence, 8 min. Potency, µM (doses to about 57.1 µM), for inactives: top-dose activity change, negative = inhibition, hits mostly inhibitors. Luciferin 4-monooxygenase (Photinus pyralis), P08659. hit rate 2.2% among 72,000. AID 411, 2009; also: nearly all actives have a fitted effect of over 40% in size
# Target sequence (P08659 whole entry, looked up): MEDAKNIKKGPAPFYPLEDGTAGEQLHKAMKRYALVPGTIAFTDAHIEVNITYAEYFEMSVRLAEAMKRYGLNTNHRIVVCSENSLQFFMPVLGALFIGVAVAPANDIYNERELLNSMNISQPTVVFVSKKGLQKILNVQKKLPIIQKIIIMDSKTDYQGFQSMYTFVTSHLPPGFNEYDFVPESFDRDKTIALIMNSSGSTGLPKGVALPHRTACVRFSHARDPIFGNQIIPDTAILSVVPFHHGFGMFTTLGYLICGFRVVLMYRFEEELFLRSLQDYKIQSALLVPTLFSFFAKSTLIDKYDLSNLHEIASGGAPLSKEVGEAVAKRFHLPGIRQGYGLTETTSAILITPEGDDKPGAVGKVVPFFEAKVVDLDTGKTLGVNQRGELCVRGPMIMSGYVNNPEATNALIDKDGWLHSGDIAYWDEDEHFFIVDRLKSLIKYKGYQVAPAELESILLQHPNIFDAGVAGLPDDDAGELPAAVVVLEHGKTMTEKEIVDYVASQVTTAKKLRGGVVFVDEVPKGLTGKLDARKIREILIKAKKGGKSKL
#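 Luminescence read-out after 8 min at room temperature; enzyme reaction used luciferin plus 10 uM ATP (linear range) in imidazole buffer pH 7.2 with KCl, MgCl2, Tween 20 and BSA. Each sample was run as a titration.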
# ALOX15 inhib: qHTS Assay for Inhibitors of 15-hLO (15-human lipoxygenase); hit rate 1.4% among 74,000; purified 15hLO-1, xylenol orange hydroperoxide absorbance; Potency, µM (top dose mostly 57.1 µM), without a hit: at the top dose activity change, negative = inhibition, hits mostly inhibitors; Polyunsaturated fatty acid lipoxygenase ALOX15 (Homo sapiens), P16050; also: nearly all actives have a fitted effect of over 55% in size
#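 Purified human 15hLO-1 (40 nM final) in 25 mM Hepes pH 7.5, 0.01% Triton X-100 was preincubated with compound 15 min at room temperature, then reacted 6 min with 50 uM arachidonic acid; hydroperoxide detected by Fe-XO, 573/405 nm absorbance ratio.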
# HSD17B inhib: qHTS Assay for Inhibitors of HSD17B4, hydroxysteroid (17-beta) dehydrogenase 4; 3-hydroxyacyl-CoA dehydrogenase type-2 (Homo sapiens), Q99714; recombinant HSD17B10, NADH fluorescence kinetic; Potency, µM (doses to about 57.1 µM), for the others: top-dose activity change, negative = inhibition, most hits filed as inhibitors; hit rate 7.6% among 75,000; AID 893, 2007;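 also: the protocol describes HADH2 (HSD17B10) and not the HSD17B4 of the title; nearly all actives have a fitted effect of over 70% in size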
#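 His-tagged E. coli-expressed HADH2 at 20 nM in 100 mM Tris-HCl pH 9.0 with 0.01 % Tween-20, preincubated 15 min with compound at room temperature. Reaction with 1 mM NAD+ and 90 uM beta-hydroxybutyryl coenzyme A; NADH fluorescence (360/450 nm) read kinetically over 4 min, last minus first point.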
# PK Bst: Pyruvate Kinase | purified pyruvate kinase, luminescence ATP production; ribose 5-phosphate activator present at AC10 | Potency, µM | hit rate 1.2% among 51,000 | AID 361, 2006; in the data active = potency below about 11 µM; inconclusive = mostly about 12 µM to 25 µM;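 the screen sought inhibitors and activators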;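 also: scaled between full activation by ribose 5 phosphate and full inhibition by luteolin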
# * marks the source's active call; other numbers are inactive results; i = inactive; ? = inconclusive; . = no result shown; [ ] = another dose, or the depositor's remark. An excerpt weighted towards active compounds, which were near 11% of everything screened. Unless noted, calls follow the shape of the dose curve; as a rule, active = well fitted curve in the direction sought with a large enough effect; inconclusive = small, poorly fitted or top-dose-only effect, or another doubt; inactive = no such curve, though single readings can be large; an effect the other way counts as inactive or inconclusive. Unless noted, % is scaled to controls: 0 for no effect and ±100 for the full control effect; potency is read from the fitted curve at half-maximal effect.
SMILES,ERK AVP inh,HADH2 inhib,Luciferase inh,ALOX15 inhib,HSD17B inhib,PK Bst
COCCNc1nc(C)nc2c1nc(-c1ccccc1)n2CC1CCN(C)CC1,4%,?,.,8%,25µM*,.
N[C@@H](C(=O)O)c1ccc(O)c(C(=O)O)c1,-14%,40µM*,-3%,-9%[25.6 µM],20µM*,.
C[C@@H]1/C=C\CC(=O)OC[C@H]2O[C@@H](C=C[C@@H]2O)[C@H](C)/C=C\CC(=O)OC1,6%[11.5 µM],-4%[11.4 µM],1%[11.4 µM],-3%[11.4 µM],-3%[11.4 µM],.
Cc1ccccc1-c1nc2cc(N)ccc2o1,-5%,1%,13µM*,6%,?,?
C[C@@]12CCC(=O)C=C1CC[C@H]1[C@H]3CC[C@](O)(C(=O)CO)[C@]3(C)CC[C@@H]12,.,?,1%,.,.,.
OCCN(CCO)c1nc(N2CCCCC2)c2nc(N(CCO)CCO)nc(N3CCCCC3)c2n1,-12%,10%,-1%[25.5 µM],-11%,25µM*,>26
Cc1ncc(C23CC4CC(CC(C4)C2)C3)[nH]1,4%,-3%,3%,3%,10%,.
O=C(O)CSc1ccc2ccccc2n1,15%,-14%,2%,5%,-3%,>11
COc1ccc(C(=O)Nc2ccccc2C(N)=O)cc1,-5%,2%,13µM*,-2%,8%,i
Brc1ccccc1-c1nnc(-c2cccnc2)o1,-29%,-2%,?,5%,0%,>57
c1csc(CNc2ccnc(-c3ccc4c(c3)OCO4)n2)c1,?,5%,?,-28%,-17%,.
CN1CCN(c2ncnc3ccc(-c4cccnc4)cc23)CC1,?,10%,2%[2.29 µM],37%,12%,.
Cc1ccc(S(=O)(=O)N(CC(=O)O)c2ccc(Cl)cc2)cc1,.,-4%,.,0%,12%,.
Cc1cccn2cc(CNC(=O)CC3CCCC3)nc12,7%,6%,0%,-1%,?,>57
COCCN=C1OC(=O)N2C(=O)C3=C4C(C[C@H]5C(=O)N(CC(=O)OC)C(=O)[C@H]5[C@H]4[C@@]12Cc1ccccc1)[C@H]1C(=O)N(CC(=O)OC)C(=O)[C@H]1[C@H]3C (stereo not given in full),10%,.,.,.,15%,.
Clc1cc(Cl)cc(Cl)c1,-28%,4%,.,-11%,2%,.
COc1ccc(-n2c(=O)c(-c3ccc(F)c(F)c3)nc3cncnc32)cc1,5%,15%,1%[11.4 µM],5%,-3%,.
COC(=O)CC[C@@H](C)[C@H]1CC[C@H]2[C@H]3CC[C@H]4C[C@@H]5CC[C@@]4(C)C3(O5)[C@@H](Br)[C@@H](Br)[C@@]12C,0%[11.5 µM],-1%[11.4 µM],2%[11.4 µM],9%[11.4 µM],1%[11.4 µM],.
CCOc1cc(-c2nnc(-c3ccco3)o2)cc(OCC)c1OCC,.,-4%,.,3%,25µM*,.
COC(=O)c1[nH]c2ccc(C)cc2c1NC(=O)CCN1CCN(C2CCCCC2)CC1,-7%,-7%,1%,0%,32µM*,>57
O=C(c1ccc(-n2c(=O)c(=O)[nH]c3ccccc32)cc1)N1CCCN(Cc2ccccc2)CC1,.,-10%,.,-2%,-4%,.
Cn1c(=O)c2c(SCC(=O)N3CCN(c4ccccc4)CC3)nc(C3CC3)nc2n(C)c1=O,.,3%,1%,7%,32µM*,.
O=C(Nc1cc(C(=O)Nc2ccc(S(=O)(=O)O)cc2S(=O)(=O)O)cc(C(=O)Nc2ccc(S(=O)(=O)O)cc2S(=O)(=O)O)c1)Nc1cc(C(=O)Nc2ccc(S(=O)(=O)O)cc2S(=O)(=O)O)cc(C(=O)Nc2ccc(S(=O)(=O)O)cc2S(=O)(=O)O)c1,-9%,1%,-3%,-4%[25.6 µM],0.79µM*,.
CC(C)c1cc(Nc2cccc(O)c2)cc(C(C)C)c1O,32µM*,16µM*,-5%,10µM*,16µM*,.
CCOC(=O)N1CCN(C(=O)c2cn(C)c(=O)c3c2c2ccccc2n3C)CC1,-18%,-7%,1%,1%,25µM*,>57
SMILES,ERK AVP inh,HADH2 inhib,Luciferase inh,ALOX15 inhib,HSD17B inhib,PK Bst
CCN(CC)c1ccc(NC(=O)c2ccco2)cc1,-26%,-1%,10µM*,-9%,-4%,?
CCOC(=O)c1[nH]c2ccc(OCC)cc2c1NC(=O)CN1CCN(c2ccccn2)CC1,-23%,?,0%,-7%,25µM*,>57
CC(C)C[C@@H](N)C(=O)Nc1ccc2ccccc2c1,-6%[11.5 µM],7%[11.4 µM],0%[11.4 µM],5%[11.4 µM],2%[11.4 µM],.
CCN(Cc1ccccc1)C(=O)CCCOc1ccccc1,?,-1%[11.4 µM],-2%,4µM*,?,.
CO[C@H]1COC(=O)C/C=C\[C@H](C)[C@H](OC)COC(=O)[C@@H](C)NC(=O)C/C=C\[C@@H]1C,0%[11.5 µM],4%[11.4 µM],1%[11.4 µM],4%[11.4 µM],4%[11.4 µM],.
COCCn1nnnc1C(C(C)C)N(Cc1cccnc1)Cc1cc2cc(OC)ccc2[nH]c1=O (stereo not given),-5%,-2%,-3%,?,25µM*,>57
CC(C)C12CN3CC(C(C)C)(CN(C1)C3c1ccc3c(c1)OCO3)C2=O (stereo not given),-4%,5%,0%,4%,4%,>57
COCCn1c(=O)c(-c2cc(F)cc(F)c2)nc2cnc(Oc3ccc(OC)cc3)nc21,-16%,-7%,1%[11.4 µM],-11%,-18%,.
c1ccc(-c2cccc(N3CC[C@@]4(CCCNC4)C3)c2)cc1,-29%,1%,-15%[11.4 µM],-18%,25µM*,.
CCOC(=O)c1c(C)[nH]c(C)c1C(=O)COc1ccc(NC(=O)c2ccco2)cc1,25µM*,7%,-3%,-16%,-28%,>57
CCc1c(O)c2c(c(O)c1C(C)=O)C(=O)c1c(cc(O)c(C(=O)O)c1C(=O)O)C2=O,-4%[11.5 µM],?,-14%[11.4 µM],-1%[11.4 µM],-27%[11.4 µM],.
CSc1nnc(-c2cc3ccccc3cc2O)n1C,-3%,32µM*,-4%,-12%,25µM*,>57
Cc1cc2n(n1)C(c1ccc(N(C)C)cc1)Nc1ccccc1-2 (stereo not given),-13%,?,25µM*,-16%,25µM*,?
O=C(Nc1ccc(F)cc1)N(CCCN1CCOCC1)Cc1cc2cc3c(cc2[nH]c1=O)OCO3,19%,?,-2%,-2%,32µM*,?
